Molecules are shown by their SMILES. The campaign covered roughly 16,000 compounds. About 5,800 (36%) were called active. Another 23% or so got no clear call; they are omitted. Some of the results follow. Unmarked numbers belong to inactive results. Calls follow the shape of the dose curve; as a rule, active = well fitted curve in the direction sought with a large enough effect; inconclusive = small, poorly fitted or top-dose-only effect, or effect the other way; inactive = no such curve, though single readings can be large or run the other way.
% is scaled to controls: 0 for no effect and ±100 for the full control effect.

Chain of Cytochrome P450 2C19 (Homo sapiens) (P33261 whole entry, looked up): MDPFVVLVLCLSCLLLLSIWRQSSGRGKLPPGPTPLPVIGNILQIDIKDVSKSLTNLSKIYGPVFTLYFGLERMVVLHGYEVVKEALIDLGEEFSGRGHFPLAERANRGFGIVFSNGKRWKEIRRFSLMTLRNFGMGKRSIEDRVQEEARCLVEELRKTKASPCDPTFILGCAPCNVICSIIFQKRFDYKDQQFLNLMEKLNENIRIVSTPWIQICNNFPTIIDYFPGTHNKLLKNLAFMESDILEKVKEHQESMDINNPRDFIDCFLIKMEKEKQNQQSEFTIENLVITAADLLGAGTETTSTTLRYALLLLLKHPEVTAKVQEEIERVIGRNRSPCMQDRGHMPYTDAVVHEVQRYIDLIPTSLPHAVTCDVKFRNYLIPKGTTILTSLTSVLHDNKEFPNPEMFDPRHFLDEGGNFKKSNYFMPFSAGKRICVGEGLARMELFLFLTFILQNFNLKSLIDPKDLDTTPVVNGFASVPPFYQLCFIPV

This assay has as its target Cytochrome P450 2C19 (Homo sapiens) (UniProt P33261). The assay is described as follows: Cytochrome panel assay with activity outcomes. The conditions noted are these: recombinant CYP, pro-luciferin dealkylation, luminescence, p450-cyp2c19; series mostly up to 57.1 µM; activity, negative = inhibition: at the top concentration.
For `CCc1nnc(NC(=O)c2c(C)nn(-c3ccccc3)c2Cl)s1`, the AC50 is 20 µM (active).
For the compound `CC(Oc1ccc(O)cc1)(P(=O)(O)O)P(=O)(O)O`, the “activity, negative = inhibition” value was 29%.
With `Cc1ccc(S(=O)(=O)CCCS(=O)(=O)c2ccc(C)cc2)cc1`, the AC50 was 10 µM (active).
On the same count and under the same terms, to `Cc1ccc(C(=O)N/C(=C\c2ccc([N+](=O)[O-])cc2)C(=O)NCCc2ccccc2)cc1` belongs 2 µM (active).
`CCC(=O)[C@@]1(C)[C@H](C)C[C@@H]2[C@@H]3CCC4=CC(=O)C=C[C@@]4(C)[C@H]3[C@H](O)C[C@]21C`: the “activity, negative = inhibition” value was -27.9% [at 25.6 µM].
Regarding `Cc1ccc(C(C2C(=O)CC(C)(C)CC2=O)C2C(=O)CC(C)(C)CC2=O)s1`, the AC50 is 11.2 µM (active).
The same measure, in the same setting: under `O=C(Nc1cccc(NC(=O)c2ccccc2[N+](=O)[O-])n1)c1ccccc1[N+](=O)[O-]` stands 8.91 µM (active).
Take `Cc1ccc(-n2c(SCc3ccc([N+](=O)[O-])cc3)nc3ccccc3c2=O)cc1`: the “activity, negative = inhibition” value was -12.2%.
Same read-out and setting: under `Nc1nnc(CC(=O)N/N=C/c2cccc([N+](=O)[O-])c2)s1` stands -11.2%; under `O=[N+]([O-])c1ccc(/C=N/Nc2cc(Cl)nc(-c3ccccc3)n2)cc1`, 17.3%.
Regarding `COc1ccc(C(=O)c2cnc3ccccc3c2-c2ccccc2)cc1`, the half-maximal activity concentration (AC50) was 5.01 µM (active).
For `COc1ccc(NC(=O)N2CCCC3(CCN(C(=O)c4csnn4)CC3)C2)cc1`, the “activity, negative = inhibition” value is -7.72%.
On the same count and under the same terms, to `Cc1cc(C2(c3cc(C)c(O)c(C(=O)O)c3)OS(=O)(=O)c3ccccc32)cc(C(=O)O)c1O` belongs 12.7% [at 11.4 µM].
For the compound `CCN(CC)CCOC(=O)[C@@H](Cc1cccc2ccccc12)C[C@@H]1CCCO1`, the activity, negative = inhibition was -28.4% [at 25.6 µM].
`COc1cc2c(C(=O)N3CCN(C)CC3)c(C)n(-c3ccccc3)c2cc1Br`: the AC50 was 28.2 µM (active).
As for `COc1cccc2c1C(=N)c1c(O)c3c(c(O)c1C2=O)C[C@](O)(C(C)=O)C[C@@H]3O[C@H]1C[C@H](N)[C@@H](O)[C@H](C)O1`, the activity, negative = inhibition was -44.3% [at 11.4 µM].
With `Cc1cc(SCC(=O)c2ccccc2)nc(SCC(=O)c2ccccc2)n1`, the AC50 is 2 µM (active).
On to `Nc1ccc(Nc2ccccc2)cc1`, for which the half-maximal activity concentration (AC50) was 10 µM (active).
Same read-out and setting: under `Cc1ccc(C(=O)CN(C(=O)c2ccc(Cl)cc2)N2C(=O)c3ccccc3C2=O)cc1` stands 15.8 µM (active).
On the same count and under the same terms, to `C/C(=N\NC(=S)Nc1cccc(C)c1)c1ccccc1` belongs 0.447 µM (active).
`C#CCSc1nc(Cc2ccc(Cl)cc2)nc2ccccc12`: the AC50 was 0.501 µM (active).
As for `COCC(=O)N1CCN(c2ccc([N+](=O)[O-])cc2)CC1`, the “activity, negative = inhibition” value was -7.34%.
In the case of `CCOc1ccc(N2CC(C(=O)NCc3cccc(C)c3)CC2=O)cc1` (stereo not given), the AC50 was 7.94 µM (active).
For the compound `CC(C)(C)N1C(=O)[C@H]2[C@H]3[C@H](O)[C@H](O)C/C(=N/NC(=O)OCc4ccccc4)[C@H]3CC[C@@H]2C1=O`, the activity, negative = inhibition was 41% [at 11.4 µM].
For `COc1ccccc1-c1nnc(SCc2nc3ccccc3s2)n1C`, the AC50 is 2.24 µM (active).
On the same count and under the same terms, to `CC1CC2=C(NC(=S)NC2c2ccc(F)cc2)/C(=C/c2ccc(F)cc2)C1` (stereo not given) belongs 3.55 µM (active).
Take `O=C(O)C1CCN(c2ncnc3ccc(-c4ccccc4C(F)(F)F)cc23)CC1`: the “activity, negative = inhibition” value was 7.46%.
With `O=C(c1cnccn1)N1CCC[C@@]2(CCN(c3ccccn3)C2)C1`, the “activity, negative = inhibition” value is 7.86%.
In the case of `Nc1cc(-c2ccncc2)c[nH]c1=O`, the AC50 was 5.01 µM (active).
As for `CNc1nc(-c2ccc(N(C)C)cc2)nc2ccccc12`, the AC50 is 25.1 µM (active).
As to `COc1ccc(S(=O)(=O)NCCC(=O)NCc2ccc(F)cc2)cc1`, the “activity, negative = inhibition” value was -27.1%.
In the case of `COc1ccccc1NCc1nnc(SCC(=O)N/N=C/c2ccco2)n1-c1ccc(Cl)cc1Cl`, the AC50 is 4.47 µM (active).
Consider `CCOC(=O)c1c(NC(=O)Cn2nc([N+](=O)[O-])c(Br)c2C)sc2c1CCC(C)C2` (stereo not given), for which the AC50 was 8.91 µM (active).
On to `CC(C)=CC(=O)OCC(=O)Nc1ncc(Cl)c(C)c1Cl`, for which the AC50 is 15.8 µM (active).
`O=C(O)c1ccc(C(=O)O)c(C(=O)O)c1.[NH-][C@@H]1CCCC[C@@H]1[NH-].[Pt]`: the activity, negative = inhibition was -17.9% [at 11.4 µM].
In the case of `CCOC(=O)Nc1ccc2c(c1)OCO2`, the AC50 is 20 µM (active).
Consider `Cc1ccc(S(=O)(=O)NC(=O)CSc2nc3ccccc3s2)cc1`, for which the “activity, negative = inhibition” value is -26.7%.
In the case of `Cc1ccc(Sc2cc(Cl)nc(N)n2)cc1`, the “activity, negative = inhibition” value is 15.3%.
Regarding `CC[N+](CC)(CC)CC`, the “activity, negative = inhibition” value is -13.4%.
In the case of `Cc1cccc(NC2=NC(=S)N(c3ccc(C(=O)O)cc3)C23CCCCC3)c1`, the “activity, negative = inhibition” value is -54.6%.
Take `COc1ccc(/C=N/n2c(-c3cccs3)n[nH]c2=S)cc1`: the AC50 was 17.8 µM (active).
As for `O=C(NCc1ccccc1)c1cccc(COc2cccc(Cl)c2)c1`, the half-maximal activity concentration (AC50) was 7.08 µM (active).
With `CC(Sc1nc(NCc2ccccc2)nc(N(C)C)n1)C(=O)Nc1ccccc1` (stereo not given), the AC50 is 0.794 µM (active).
In the case of `O=c1c2ccccc2nc2n1CCC2`, the “activity, negative = inhibition” value is -19.1%.
For `C[C@@H](N1CCOCC1)[C@@](O)(c1ccccc1)c1ccccn1`, the “activity, negative = inhibition” value was 5.67% [at 11.4 µM].
Take `Cc1c(/C=N/NC(=O)c2ccc3c(c2)OCO3)cnn1C`: the “activity, negative = inhibition” value was -22.6%.
For the compound `CC(=O)C1=NOC(CNC(=O)c2c(-c3ccccc3Cl)noc2C)C1` (stereo not given), the AC50 is 11.2 µM (active).
Regarding `CCCCn1nnnc1SCC(=O)c1cc(Cl)ccc1OC`, the AC50 is 0.0708 µM (active).
Take `CCCC[C@@H]1C[C@H]1C(NC(=O)c1cccs1)c1ccccc1C(F)(F)F` (stereo not given in full): the AC50 is 0.631 µM (active).
Take `CCn1c2ccccc2c2cc(NC(=O)C/C(C)=N/NC(=O)c3ccccc3N)ccc21`: the AC50 is 2.24 µM (active).
